Records with an inconclusive call do not appear. Activity calls are given as the source filed them. Calls follow the shape of the dose curve; as a rule, active = well fitted cell-killing curve with a large enough effect; inconclusive = small, poorly fitted or top-dose-only effect; inactive = flat fitted curve, though single readings scatter.
Experiments:
[1] = Cell Viability - LYMP2-019 (AID 973); conditions: LYMP2-019 lymphoblastoid cell line viability; series mostly up to 92.2 µM; also: nearly all actives have a fitted effect of over 55% in size
Method in brief: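 AC50 values come from Hill-equation fits of luminescent intracellular ATP (CellTiter-Glo, 30 min, room temperature) following 24 h compound exposure at 37 C. Cells: LYMP2-019 lymphoblastoid line, 2500 per well, in complete culture medium.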

[2] = Cell Viability - LYMP2-021 (AID 974); conditions: LYMP2-021 lymphoblastoid cells viability; series mostly up to 92.2 µM; also: nearly all actives have a fitted effect of over 55% in size
Method in brief: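 AC50 values come from Hill-equation fits to CellTiter-Glo luminescence (ATP content), read after 24 hour compound exposure at 37 C of 2500 LYMP2-021 lymphoblastoid cells/well; tetraoctylammonium bromide as positive control.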

[3] = Cell Viability - LYMP2-023 (AID 975); conditions: LYMP2-023 lymphoblastoid cell viability; series mostly up to 92.2 µM;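 also: cellular ATP measured by luciferase luminescence as viability proxy; nearly all actives have a fitted effect of over 55% in size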
Method in brief: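 Intracellular ATP, read by CellTiter-Glo luminescence, reports viability after 24 hr compound exposure at 37 C. 2500 lymphoblastoid cells/well (LYMP2-023) seeded 5 hr beforehand; Hill fits give AC50; positive control tetraoctylammonium bromide.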

[4] = Cell Viability - LYMP2-025 (AID 976); conditions: LYMP2-025 lymphoblastoid cell viability; series mostly up to 92.2 µM
Method in brief: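 Cytotoxicity read as loss of intracellular ATP (luciferase luminescence) after 24 h compound treatment at 37 C. Uses LYMP2-025 lymphoblastoid cells in 1536-well format; Hill-equation modelling gives AC50; tetraoctylammonium bromide as positive control.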

[5] = Cell Viability - LYMP2-002 (AID 977); conditions: LYMP2-002 lymphoblastoid cell viability, qHTS; series mostly up to 92.2 µM
Method in brief: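 Human lymphoblastoid cells, 2500/well, complete medium; 5 h 37 C settle; compound 24 h 37 C; CellTiter-Glo, 30 min RT; luminescence. Decrease in ATP = cytotoxicity; AC50 via Hill equation.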

[6] = Cell Viability - LYMP2-006 (AID 978); conditions: LYMP2-006 lymphoblastoid cell viability, qHTS; series mostly up to 92.2 µM; also: nearly all actives have a fitted effect of over 60% in size
Method in brief: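 Cells are seeded at 2500 per well and rested 5 hr at 37 C. Compounds are added across a concentration series for 24 hr at 37 C, after which ATP is quantified by luciferase luminescence.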

[7] = Cell Viability - LYMP2-007 (AID 979); conditions: LYMP2-007 lymphoblastoid cell viability; series mostly up to 92.2 µM;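 also: cells exposed to compound for 24 h before reading; nearly all actives have a fitted effect of over 60% in size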
Method in brief: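 AC50 values come from Hill-equation fits of luminescent intracellular ATP (CellTiter-Glo, 30 min, room temperature) following 24 h compound exposure at 37 C. Cells: LYMP2-007 lymphoblastoid line, 2500 per well, in complete culture medium.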

[8] = Cell Viability - LYMP2-008 (AID 980); conditions: LYMP2-008 lymphoblastoid cell viability, qHTS; series mostly up to 92.2 µM; also: nearly all actives have a fitted effect of over 60% in size
Method in brief: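 Cytotoxicity determined from ATP-dependent luciferase luminescence (CellTiter-Glo) following 24 h compound exposure of human lymphoblastoid LYMP2-008 cells at 37 C. Concentration-response data fitted to the Hill equation to give AC50.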

[9] = Cell Viability - LYMP2-010 (AID 981); conditions: LYMP2-010 lymphoblastoid cell viability, qHTS; series mostly up to 92.2 µM; also: nearly all actives have a fitted effect of over 55% in size
Method in brief: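 CellTiter-Glo ATP luminescence measured cytotoxicity after 24 h compound exposure at 37 C. LYMP2-010 cells were seeded at 2500/well, with tetraoctylammonium bromide as control; concentration-response curves gave AC50 values by the Hill equation.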

[10] = Cell Viability - LYMP2-012 (AID 982); conditions: LYMP2-012 lymphoblastoid cell viability qHTS; series mostly up to 92.2 µM

Measured: outcome

NS(=O)(=O)c1cc2c(cc1Cl)NCNS2(=O)=O
inactive: all assays above

Cn1c(=O)c2[nH]cnc2n(C)c1=O
not listed: [4]
inactive: all other assays above

COc1ccc(CCN(C)CCCC(C#N)(c2ccc(OC)c(OC)c2)C(C)C)cc1OC (stereo not given)
inactive: [4]

Cc1cn([C@H]2C=C[C@@H](CO)O2)c(=O)[nH]c1=O
inactive: all assays above

CC(C)C(=O)Nc1ccc([N+](=O)[O-])c(C(F)(F)F)c1
not listed: [1]
inactive: all other assays above

NCCS(=O)(=O)O
inactive: all assays above

O=c1[nH]cc(F)c(=O)[nH]1
inactive: [1] | [2] | [3] | [4] | [5]

COc1ccc2c(c1)c(CC(=O)O)c(C)n2C(=O)c1ccc(Cl)cc1
inactive: all assays above

Nc1c2c(nc3ccccc13)CCCC2
inactive: all assays above

Cn1c(=O)c2c(ncn2C)n(C)c1=O
inactive: all assays above

Clc1ccc(C(c2ccccc2Cl)C(Cl)Cl)cc1 (stereo not given)
inactive: all assays above

Nc1ccn([C@H]2CC[C@@H](CO)O2)c(=O)n1
inactive: all assays above

Cc1ccc(-c2cc(C(F)(F)F)nn2-c2ccc(S(N)(=O)=O)cc2)cc1
inactive: all assays above

N[C@@H](Cc1c[nH]c2ccc(O)cc12)C(=O)O
inactive: all assays above

O=c1c(-c2ccc(O)cc2)coc2cc(O)cc(O)c12
not listed: [9]
inactive: all other assays above

CCC1(c2ccccc2)C(=O)NCNC1=O
inactive: all assays above

CC(C)NCC(O)c1ccc(O)c(O)c1 (stereo not given)
inactive: all assays above

COc1ccc2[nH]cc(CCNC(C)=O)c2c1
inactive: all assays above

COc1cc2c(c(OC)c1OC)-c1ccc(OC)c(=O)cc1[C@@H](NC(C)=O)CC2
inactive: [3] | [4]

Cc1cn([C@H]2C[C@H](N=[N+]=[N-])[C@@H](CO)O2)c(=O)[nH]c1=O
inactive: all assays above
